Assay outcomes (PubChem)
Sampled rows, rich in hits. Any-hit rate of the full collection: about 2.6%.
Cruzain inh noDet – inhibitors of Trypanosoma cruzi cruzain without detergent. P25779. purified cruzain, Z-FR-AMC fluorescence, no detergent. Potency, µM, hits mostly inhibitors. 200,000 compounds, 2.3% hits. AID 1476; further: nearly all actives have a fitted effect of over 40% in size
Target sequence (P25779 123-467 limits assumed): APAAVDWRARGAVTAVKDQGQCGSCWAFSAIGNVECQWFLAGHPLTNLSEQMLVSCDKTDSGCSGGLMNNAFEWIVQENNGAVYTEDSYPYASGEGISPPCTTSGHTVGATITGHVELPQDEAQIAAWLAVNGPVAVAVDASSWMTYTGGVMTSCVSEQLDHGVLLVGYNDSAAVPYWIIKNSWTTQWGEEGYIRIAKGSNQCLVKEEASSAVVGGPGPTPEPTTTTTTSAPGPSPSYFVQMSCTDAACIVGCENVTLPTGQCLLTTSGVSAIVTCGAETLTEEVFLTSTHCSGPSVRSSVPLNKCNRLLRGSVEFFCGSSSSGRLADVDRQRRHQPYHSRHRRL
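Detergent-free condition (0.00005% Triton X-100) in acetate buffer pH 5.5 with DTT. 1.5 nM enzyme and compound were pre-mixed 15 min, then 2 uM Z-FR-AMC substrate added; reaction progress from fluorescence change between first and third reads (60 s).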
Cruzain Triton – blocks cruzain activity in presence of Triton detergent | P25779 | purified cruzain, Z-FR-AMC fluorescence, 0.01% Triton | Potency, µM, hits mostly inhibitors | 200,000 compounds, 0.43% hits | AID 1478; further: nearly all actives have a fitted effect of over 40% in size
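Compounds were screened in titration against cruzain (1.5 nM) with 0.01% Triton X-100 to counter colloidal aggregation. Activity was the AMC fluorescence increase over 60 s after adding 2 uM Z-FR-AMC at pH 5.5.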
Hits are given with their value; 0 = inactive; ? = inconclusive. The call rests on the fitted dose curve; in most records, active means well fitted curve in the direction sought with a large enough effect; inconclusive means small, poorly fitted or top-dose-only effect, or another doubt; inactive means no such curve, though single readings can be large; an effect the other way counts as inactive or inconclusive.

SMILES | Cruzain inh noDet | Cruzain Triton
CCc1ccccc1NC(=O)CCCN1C(=O)COc2ccc(C)cc21 | 0 | 0
Cn1c(CCNC(=O)c2ccc(F)cc2)nc2ccccc21 | 2.5µM | 11µM
COc1ccc(C(=O)Nc2ccc(NC(=O)c3cccs3)cc2)cc1[N+](=O)[O-] | 0 | 0
O=c1c2ccccc2nnn1CSc1nnc(Nc2ccccc2)s1 | 0 | 0
COc1ccc(C(=S)N2CCNCC2)cc1 | 0 | 0
O=C(c1n[nH]c2c1CCCC2)n1ccnc1 | 0 | 0
CCN(C(=O)c1sc(N)c(C#N)c1C)C1CCCCC1 | 0 | 0
COc1cccc(-n2nnnc2SCC(=O)Nc2nc3c(s2)CCCC3)c1 | 25µM | 0
CCc1nnc(NC(=O)c2ccc(Cl)c(S(=O)(=O)N3CCc4ccccc43)c2)s1 | 13µM | 0
Cc1cccc(NC(=S)N/N=C/c2ccc(Cl)c([N+](=O)[O-])c2)c1 | 32µM | 0
COC(=O)c1cccc(Cn2c(Cl)c(/C=N/Nc3ccccc3C)sc2=O)c1 | 13µM | 0
CCOc1ccc(OCc2cccc(C(=O)N3CCOCC3)c2)cc1 | 0 | 0
COc1ccc(NCc2cc3cc4c(cc3n(CC(=O)Nc3ccc(C)cc3C)c2=O)OCO4)cc1 | ? | 0
CN(C)S(=O)(=O)c1ccc(C(=O)Nc2cc(S(=O)(=O)Nc3ccccc3Cl)ccc2N2CCCCC2)cc1 | 25µM | 0
O=C1c2cnccc2CN1Cc1ccccc1 | 0 | 0
Cc1ccc(S(=O)(=O)NNC(=S)NC(=O)c2ccc([N+](=O)[O-])cc2)cc1 | 4µM | ?
CCc1nc2cccnc2n1-c1ccc(CC(=O)Nc2ccccc2Cl)cc1 | 0 | 13µM
Cc1ccccc1CN1C(=O)C2(c3ccccc31)N(c1ccccc1)C(=O)CS2(=O)=O (stereo unspecified) | 0 | 0
COc1cccc(C(=O)COc2ccc3c(C)c(Cc4ccccc4)c(=O)oc3c2C)c1 | ? | 0
O=S(=O)(c1ccc(F)cc1)N1CCn2c(nc3ccccc32)C1 | 5.01µM | 17.8µM
COc1cc(C(=O)Nc2nc(-c3cc(C)ccc3C)c(C)s2)ccc1OCC(=O)Nc1ccc(F)cc1 | 20µM | 0
COc1ccc(NS(=O)(=O)c2ccc(N/N=C/c3ccc(N4CCOCC4)cc3)c([N+](=O)[O-])c2)cc1 | 25µM | 0
Cc1ccc(NC(=O)c2nn(C34CC5CC(CC(C5)C3)C4)cc2[N+](=O)[O-])cc1 | ? | 0
Cc1sc2ncnc(N3CCOCC3)c2c1C | 0 | 0
C/C(=N\N=C(/N)SC1CC(=O)N(c2ccc(Cl)c(Cl)c2)C1=O)c1cccs1 (stereo unspecified) | 31.6µM | 0
SMILES | Cruzain inh noDet | Cruzain Triton
CCCCC(CC)C1OCC(C[N+]2(C)CCOCC2)O1 (stereo unspecified) | 0 | 0
O=[N+]([O-])c1cccc(S(=O)(=O)c2ccc(N3CCCCC3)c([N+](=O)[O-])c2)c1 | ? | 0
CC1CCCCN1C(=O)c1cc(Cl)ccc1[N+](=O)[O-] (stereo unspecified) | 0 | 0
CCC(=O)OCc1c(C(F)(F)F)nn(C)c1Sc1ccc(Cl)cc1 | 0 | 0
O=C(Nc1cccc(Cl)c1Cl)C1CC(=O)N(c2ccc(Br)cc2)C1 (stereo unspecified) | 25.1µM | 0
CN(c1ccccc1)S(=O)(=O)c1ccc(Cl)c(C(=O)Nc2ccc(-c3nc4ccccc4[nH]3)cc2)c1 | 13µM | 0
CCCN(CCC)c1nc(N)nc(-c2cc(Cl)ccc2OC)n1 | ? | 0
Cc1ccsc1/C=C1\Oc2cc(OCC(=O)c3ccccc3)ccc2C1=O | 13µM | 0
Cc1ccc(CN2C(=O)C3(SCC(=O)N3c3ccc(C)c(C)c3)c3ccccc32)cc1 (stereo unspecified) | ? | 0
CCCOc1ccc(NC(=O)C2CC(=O)N/C(=N/N=C(C)/C=C/c3ccc(N(C)C)cc3)S2)cc1 (stereo unspecified) | 25µM | 0
N=C1/C(=C\c2ccc(SCc3ccco3)o2)C(=O)N=C2SC=NN12 | ? | 0
C=CCn1c(=NC(=O)c2ccc(S(=O)(=O)N3CCc4ccccc4C3)cc2)sc2cc(S(N)(=O)=O)ccc21 | 0 | 0
COc1ccc(N2CCC(CNS(=O)(=O)c3cccc(C(F)(F)F)c3)C2)cc1 (stereo unspecified) | 25µM | 0
CC1=NN(c2ccccc2)C(=O)/C1=C\c1cc(C)n(-c2ccccc2)c1C | ? | 0
Nc1ccc2nc(-c3ccc(Cl)cc3)[nH]c2c1 | 20µM | ?
COc1ccc(N2C(=O)CC(Nc3ccc(C)cc3)C2=O)cc1 (stereo unspecified) | ? | 0
CCOC(=O)C(=NC1CCCCC1)NNc1cccc(C(F)(F)F)c1 | 0 | 0
COC(=O)c1c(-c2cccs2)csc1NC(=O)COc1ccccc1 | 0 | 0
O=c1c2ccccc2nc2n1CCN2 | 0 | 0
O=C(O)C1C2C=CC3(CN(C4CCCC4)C(=O)C13)O2 (stereo unspecified) | 0 | 0
CCCCCn1c(=NC(C)=O)c(C#N)cc2c(=O)n3ccccc3nc21 | 0 | 0
